The text below walks through data of PubChem BioAssay (NCATS).

The structures appear in SMILES notation. Inconclusive results are not listed. Unmarked numbers belong to inactive results. The source made the active and inactive calls. The call rests on the fitted dose curve; in most records, active means well fitted cell-killing curve with a large enough effect; inconclusive means small, poorly fitted or top-dose-only effect, or effect the other way; inactive means no such curve, though single readings can be large or run the other way.
Potency means the concentration at half of the fitted maximal effect.

This experiment can be described thus: Quantitative High-Throughput drug screen in 47 multiple myeloma cell lines against the NCATS MIPE library collection: OCIMY5_PLB cell viability assay (AID 1918988). Further: nearly all actives have a fitted effect of over 65% in size. The settings on record: OCI-MY5 myeloma viability, ATP luminescence, 48 h; series mostly up to 45.8 µM; viability, % of control: at the top concentration. The text has this:
PI: Beverly A. Mock Ph.D.
Laboratory of Cancer Biology and Genetics,
Center for Cancer Research, National Cancer Institute,
National Institute of Health, Bethesda, Maryland
Drug resistance and disease progression are common in multiple myeloma (MM) patients, underscoring the need for new therapeutic combinations. […] We hypothesized that effective combinations would reduce MYC expression and enhance p16 activity. […] These preclinical data identify potentially useful drug combinations for evaluation in drug-resistant MM and reveal potential mechanisms of combined drug sensitivity.
Described herein is the primary MIPE qHTS used to cherrypick compounds. Validated compounds were then further tested for potential synergistic activiy.
[1] Peat TJ, Gaikwad SM, Dubois W, Gyabaah-Kessie N, Zhang S, Gorjifard S, Phyo Z, Andres M, Hughitt VK, Simpson RM, Miller MA, Girvin AT, Taylor A, Williams D, D'Antonio N, Zhang Y, Rajagopalan A, Flietner E, Wilson K, Zhang X, Shinn P, Klumpp-Thomas C, McKnight C, Itkin Z, Chen L, Kazandijian D, Zhang J, Michalowski AM, Simmons JK, Keats J, Thomas CJ, Mock BA. Drug combinations identified by high-throughput screening promote cell cycle transition and upregulate Smad pathways in myeloma. Cancer Lett. 2023 Aug 1;568:216284. doi: 10.1016/j.canlet.2023.216284. Epub 2023 Jun 24. PMID: 37356470; PMCID: PMC10408729.
SEQUENCE No. (e.g., 1, 2, 3, etc.); […] (e.g., Cells, Incubation, Reagent, etc.); VALUE and DESCRIPTION.
1; Cells; 5 uL; white, solid bottom 1536-well Greiner assay plate.
2; Compounds; 23 nL; Kalypsis pin tool (Wako USA) equipped with a 1536-well pin head to transfer to the assay plates.
3; Incubation; 48 hours; 37C incubation.
4; Reagent;5uL; CellTiter Glo (Promega).
5; Detector; 425V; Luminescence; Viewlux PerkinElmer.
NOTES (numbers refer to Sequence numbers above)
1. The cell-based screening methods employed in this study were like those previously published. Briefly, the corresponding myeloma cell lines were screened in 1,536-well plates with 500 cells, 5-uL per well for inhibition of cell viability (assessed by measuring ATP levels with CellTiterGlo).
2. NCATS MIPE 4.0 library of approved and investigational drugs were added using the Kalypsis pin tool. Wells treated with DMSO only for 100% viability and media only for 0% viability were used as controls.
3. The assay plates were covered and incubated for 48 hours in a 37C, 5% CO2 incubator with controlled humidity.
4. After 48 hours, CellTilter-GloTM luminescent substrate mix (Promega) reagent was added to the assay plate and plates we incubated for 5 min at room temperature.
5. Signal was measured as median relative luminescence units on a ViewLux (PerkinElmer) multiplate reader.
[1] Heske CM, Davis MI, Baumgart JT, Wilson K, Gormally MV, Chen L, Zhang X, Ceribelli M, Duveau DY, Guha R, Ferrer M, Arnaldez FI, Ji J, Tran HL, Zhang Y, Mendoza A, Helman LJ, Thomas CJ. Matrix Screen Identifies Synergistic Combination of PARP Inhibitors and Nicotinamide Phosphoribosyltransferase (NAMPT) Inhibitors in Ewing Sarcoma. Clin Cancer Res. 2017 Dec 1;23(23):7301-7311. doi: 10.1158/1078-0432.CCR-17-1121. Epub 2017 Sep 12. PMID: 28899971; PMCID: PMC6636827.
Consider `CN(C)[C@@H](CCOc1cccc2ccccc12)c1ccccc1`, for which the Potency is 20.9 µM (active). As to `Cc1cccc(CN2CCN(C(c3ccccc3)c3ccc(Cl)cc3)CC2)c1` (stereo not given), the Potency was 20.9 µM (active). As to `Oc1ccc(-c2nc(-c3ccc(F)cc3)c(-c3ccncc3)[nH]2)cc1`, the Potency was 16.6 µM (active). As for `C[C@]12CCC(=O)C=C1CC[C@@H]1[C@H]2[C@@H](O)C[C@@]2(C)[C@H]1CC[C@]2(O)C(=O)CO`, the “viability, % of control” value is 165%. As to `Cc1cc2cc3c(C)cc(=O)oc3c(C)c2o1`, the Potency was 8.33 µM (active). Take `CCCCN(CCCC)CCC(O)c1cc2c(Cl)cc(Cl)cc2c2cc(C(F)(F)F)ccc12` (stereo not given): the Potency was 11.8 µM (active). On to `CC(=O)O[C@H]1C(=O)[C@@]2(C)C([C@H](OC(=O)c3ccccc3)[C@]3(O)C[C@H](OC(=O)[C@H](O)[C@@H](NC(=O)c4ccccc4)c4ccccc4)C(C)=C1C3(C)C)[C@]1(OC(C)=O)CO[C@@H]1C[C@@H]2O` (stereo not given in full), for which the “viability, % of control” value was 34.5%.

Consider `CCCOc1ccc2nc(NC(=O)OC)[nH]c2c1`, for which the Potency was 0.0026 µM (active). For `COc1ccc2cc([C@H](C)C(=O)O)ccc2c1`, the Potency was 20.9 µM (active).

With `NC(=NCc1ccccc1)NC(=O)c1nc(Cl)c(N)nc1N`, the “viability, % of control” value was 195%. Turning to `C[C@@H](N)C1CCC(C(=O)Nc2ccncc2)CC1` (stereo not given in full), the Potency is 11.8 µM (active). For the compound `CN(C)C(=O)[C@H](O)[C@H](Cc1ccccc1)NC(=O)c1cc2cc(Cl)ccc2[nH]1`, the Potency was 13.2 µM (active).

Regarding `CN(C)c1ccc2nc3ccc(=[N+](C)C)cc-3sc2c1`, the Potency is 0.526 µM (active). Consider `Clc1ccc(C(Cn2ccnc2)OCc2ccc(Sc3ccccc3)cc2)c(Cl)c1` (stereo not given), for which the Potency was 26.4 µM (active). Regarding `CC(=O)N1CCN(c2ccc(OC[C@H]3CO[C@](Cn4ccnc4)(c4ccc(Cl)cc4Cl)O3)cc2)CC1`, the Potency is 18.7 µM (active). As to `C[C@H](Cc1ccc(O)c(O)c1)[C@@H](C)Cc1ccc(O)c(O)c1`, the Potency was 16.6 µM (active). For `CCCCc1ccc2nc(NC(=O)OC)[nH]c2c1`, the Potency was 0.0037 µM (active). Consider `CC(C)C[C@H](NC(=O)[C@H](Cc1ccccc1)NC(=O)c1cnccn1)B(O)O`, for which the Potency was 0.0047 µM (active). On the same count and under the same terms, the figure for `COc1cc(C(C)=O)ccc1OCCCN1CCC(c2noc3cc(F)ccc23)CC1` is 6.62 µM (active); for `O=C(NC(Cc1cc(=O)[nH]c2ccccc12)C(=O)O)c1ccc(Cl)cc1` (stereo not given) it is 14.8 µM (active); for `Cc1nc(Nc2ncc(C(=O)Nc3c(C)cccc3Cl)s2)cc(N2CCN(CCO)CC2)n1` it is 0.743 µM (active). On to `CCC(C)(Oc1ccc(C2(c3ccc(OC(C)(CC)C(=O)O)cc3)CCCCC2)cc1)C(=O)O` (stereo not given), for which the “viability, % of control” value is 176%. As for `CCCCCCCCCCCCCCCCCCCCCCO`, the “viability, % of control” value was 146%. On to `CCCS(=O)c1ccc2nc(NC(=O)OC)[nH]c2c1` (stereo not given), for which the Potency was 16.6 µM (active). Consider `O=Nc1c(-c2c(O)[nH]c3cc(Br)ccc23)[nH]c2ccccc12`, for which the Potency was 7.43 µM (active). With `COC1=C(OC)C(=O)C(CCCCCCCCCCO)=C(C)C1=O`, the Potency was 20.9 µM (active). Regarding `CCCc1cc(=O)[nH]c(=S)[nH]1`, the “viability, % of control” value was 163%. As to `CN(C)c1ccc(O)c2c1C[C@H]1C[C@H]3[C@H](N(C)C)C(=O)C(C(N)=O)=C(O)[C@@]3(O)C(=O)C1=C2O`, the Potency was 9.35 µM (active).

As for `O=C(c1ccccc1)c1ccc2n1CCC2C(=O)O` (stereo not given), the Potency was 0.743 µM (active).

On to `Nc1ccc(S(N)(=O)=O)cc1`, for which the “viability, % of control” value is 161%.

Turning to `CC1(C)C(=O)N(CCN2CCC(C(=O)c3ccc(F)cc3)CC2)c2ccccc21`, the Potency is 5.26 µM (active). Consider `c1cnc2cc3c(cc2n1)C1CNCC3C1`, for which the “viability, % of control” value is 185%. With `Cc1ccc(Nc2nccc(N(C)c3ccc4c(C)n(C)nc4c3)n2)cc1S(N)(=O)=O`, the Potency is 16.6 µM (active).

For `Cc1cc(=O)c2c(O)c3c(O)cc(=O)c4c3c3c(cc(O)c1c23)C(C)(C)C=4O`, the Potency is 8.33 µM (active). As for `COc1cc(Nc2c(C#N)cnc3cc(OCCCN4CCN(C)CC4)c(OC)cc23)c(Cl)cc1Cl`, the Potency was 18.7 µM (active). The same measure, in the same setting: with `CS(=O)(=O)OCCCCOS(C)(=O)=O` the figure was 5.9 µM (active); with `CCOC(=O)c1c(C)n(C)c2ccc(O)cc12`, 3.72 µM (active).

As to `Nc1cccc2c1CN(C1CCC(=O)NC1=O)C2=O` (stereo not given), the “viability, % of control” value is 122% [at 92.2 µM]. With `CCc1nc(N)nc(N)c1-c1ccc(Cl)cc1`, the “viability, % of control” value is 146%. On the same count and under the same terms, with `CCC1=C(C)CN(C(=O)NCCc2ccc(S(=O)(=O)NC(=O)NC3CCC(C)CC3)cc2)C1=O` (stereo not given) the figure was 171%.
